The values that follow come from PubChem BioAssay (Tox21).

A number with no mark means an inactive call. Results filed as inconclusive are left out. Activity calls are given as the source filed them. Unless noted, calls come from the whole dose curve; as a rule, active = well fitted curve in the direction sought with a large enough effect in the repeat runs; inconclusive = weak or mixed curves; inactive = no such curve, though single readings can be large; an effect the other way counts as inactive or inconclusive.

A short description of assay [1]: qHTS assay to identify small molecule agonists of the hypoxia (HIF-1) signaling pathway - cell viability counter screen (AID 1224844; calls by dose curve; note: nearly all actives have a fitted effect of over 50% in size; note: potency is the fitted concentration of half-maximal effect). In a few lines: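 CellTiter-Glo luminescence read-out, 30 min RT, taken in the same wells as the beta-lactamase HRE reporter assay; HRE-bla ME-180 cells, 0.5% dialyzed FBS, 17 hr compound treatment at 37C, 5% CO2.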
(qHTS replaces the single test concentration by a dilution series.)

A short description of assay [2]: qHTS assay to identify small molecule agonists of H2AX (AID 1224845; active = well fitted activation curve with a large enough effect in the signal ratio in the repeat runs, not every such curve was filed as active; the % refers to the signal ratio). In a few lines:
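Wild-type CHO-K1 cells, plated overnight, exposed 3hr at 37C to 15 concentrations (0.76% DMSO final). Lysed, then HTRF anti-pH2AX (S139) cryptate and anti-H2AX-d2 antibodies, 24 hr room temperature; 665/620 nm emission read.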

Assay [3] is described as follows: qHTS assay to identify small molecule agonists of the hypoxia (HIF-1) signaling pathway (AID 1224846; active = well fitted activation curve with a large enough effect in the signal ratio in the repeat runs, not every such curve was filed as active; the % refers to the signal ratio). In a few lines:
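Beta-lactamase FRET read-out (CCF4-AM substrate) from ME-180 cells carrying an HRE-driven bla reporter, after 17 hrs compound exposure at 37C/5% CO2. Cells were seeded at 2,000 per well in 0.5% dialyzed FBS medium and preincubated 5 hrs.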

A short description of assay [4]: qHTS assay to identify small molecule agonists of H2AX - cell viability counter screen (AID 1224847; calls by dose curve; note: nearly all actives have a fitted effect of over 30% in size; note: potency is the fitted concentration of half-maximal effect). In a few lines: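 Counter-screen for viability: CellTiter-Glo ATP luminescence read after 3 h compound treatment (15-point titration, 0.76% DMSO final) of CHO-K1 cells at 37C, with 30 min room-temperature reagent incubation.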
Assay [5] can be described thus: qHTS assay to identify small molecule antagonists of the estrogen related receptor (ERR) signaling pathway from Tox21 library (AID 1224848). Note: nearly all actives have a fitted effect of over 50% in size. Note: potency is the fitted concentration of half-maximal effect. In a few lines: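 Quantitative high-throughput format: ERR reporter cells (2,000/well) pre-incubated 6 h, treated 18 h at 37 C with compounds in DMSO alongside positive and negative controls, then read by ONE-Glo luminescence.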

Assay [6] is described as follows: qHTS assay to identify small molecule agonists of the estrogen related receptor (ERR) signaling pathway from Tox21 library (AID 1224849; calls by dose curve; note: nearly all actives have a fitted effect of over 15% in size). The note with it: ERR reporter cell line, ONE-Glo luciferase, 18 h; at 92.4 µM (top of the series) unless noted. In a few lines:
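Luminescence readout (ONE-Glo, 30 min RT) after 18 h compound exposure at 37 C of NTP-supplied ERR reporter cells; cells were plated 6 h before compound addition by pin tool.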

Assay [7] is described as follows: A CellTox Green Cytotoxicity Assay to monitor cytotoxicity in HEK293 cells - 0 hour (AID 1224869). Note: nearly all actives have a fitted effect of over 50% in size. Note: potency is the fitted concentration of half-maximal effect. In a few lines:
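Read-out: fluorescence of a cell-impermeant cyanine dye staining DNA of dead cells, proportional to cytotoxicity. HEK293, 600 cells/well with reagent, compound (23 nL DMSO) added after 5 h; reads at 0, 8, 16, 24, 32, 40 h.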

Assay [8] can be described thus: qHTS RealTime-Glo MT Cell Viability Assay in HepG2 cells - 24 hour (AID 1224867). Note: nearly all actives have a fitted effect of over 50% in size. In a few lines: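 Real-time, nonlytic viability: 600 HepG2 cells/well mixed with NanoLuc enzyme plus prosubstrate; 5 h settle, compound (DMSO) added by pintool; luminescence monitored over 40 h at 37 C.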
The nature of assay [9]: qHTS RealTime-Glo MT Cell Viability Assay in HEK293 cells - 32 hour (AID 1224868). Note: nearly all actives have a fitted effect of over 50% in size. Note: potency is the fitted concentration of half-maximal effect. In a few lines: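 Cells + reagent dispensed (600 cells/well, HEK293) → 5 h at 37 C/5% CO2 → 23 nL compound in DMSO pinned → 40 h at 37 C → luminescence read at 0, 8, 16, 24, 32, 40 h.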
A short description of assay [10]: qHTS RealTime-Glo MT Cell Viability Assay in HepG2 cells - 40 hour (AID 1224870). Note: nearly all actives have a fitted effect of over 50% in size. In a few lines:
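HepG2 cells (600/well) mixed with RealTime-Glo MT reagent, settled 5 h at 37 C/5% CO2 before compound addition. Nonlytic NanoLuc luminescence from viable-cell prosubstrate reduction read repeatedly during 40 h treatment at 37 C.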
% is set by controls: 0 for no effect and ±100 for the full control effect.

As for `CCc1c(C(=O)NN2CCCCC2)nn(-c2ccc(Cl)cc2Cl)c1-c1ccc(Br)cc1`, the Potency in [1] was 21.9 µM (active); in assay [5], 1.22 µM (active). For the same compound, the Potency entry in assay [2], in [3], in [4] and in assay [7] was “inactive” in each case. For the same compound, in [6], the activity change, positive = activation was -62%.

For `CN(C)c1ccc(CCO)cc1`, the Potency entry in assay [1], in assay [2], in assay [3], in assay [4], in assay [8] and in assay [7] was “inactive” each time. The Potency result in assay [10] is “inactive”. Moreover, in [9], the Potency is 30.7 µM (active).

As to `O=[N+]([O-])c1ccc(NCCO)c(OCCO)c1`, the Potency result in [1], in assay [2], in [3], in assay [4], in assay [5] and in assay [8] was “inactive” in each case. Further, the Potency result in assay [9], in assay [7] and in assay [10] was “inactive” in each case. Moreover, in assay [6], the activity change, positive = activation is -14.5%.

Turning to `CC(C)OC(=O)C(C)N(C(=O)c1ccccc1)c1ccc(F)c(Cl)c1` (stereo not drawn), the Potency result in [1], in assay [2], in assay [3], in [8], in assay [9] and in [7] was “inactive” each time. In addition, in assay [10], the Potency result was “inactive”. Moreover, the Potency in assay [4] was 56.6 µM (active); in [5], 17.2 µM (active). Besides, in assay [6], the activity change, positive = activation was -51.7%.

As to `CCCCCCCCCCCC(=O)OC[C@@H](O)[C@H]1OC[C@H](OCCO)[C@H]1OCCO`, the Potency entry in assay [1], in assay [2], in assay [3], in [4], in assay [8] and in [9] was “inactive” in each case. In addition, the Potency result in [7] and in assay [10] was “inactive” each time.

With `c1cc(CCCc2ccncc2)ccn1`, the Potency entry in assay [1], in assay [2], in [3], in assay [4], in assay [8] and in assay [9] was “inactive” throughout. Also, the Potency result in [7] and in assay [10] was “inactive” throughout. Also, the activity change, positive = activation in assay [6] was -26.9%.

For `CCc1cc(C2=C(C(=O)O)N(c3ccccc3C(F)(F)F)S(=O)(=O)c3ccccc32)cc2c1OCO2`, in assay [1], the Potency was 21.6 µM (active). Further, the Potency entry in assay [2], in assay [3], in assay [4], in [8], in [9] and in [7] was “inactive” each time. Also, the Potency result in assay [10] is “inactive”. Besides, the activity change, positive = activation in [6] is -39.9%.

With `Nc1ccc([N+](=O)[O-])c(C(F)(F)F)c1`, the Potency entry in assay [1], in assay [2], in [3], in [4], in assay [5] and in assay [8] was “inactive” each time. Besides, the Potency entry in assay [9], in assay [7] and in assay [10] was “inactive” throughout. The activity change, positive = activation in assay [6] is -17.3% [at 42.5 µM].

Consider `O=C(Nc1ccc(S(=O)(=O)N2CCOCC2)cc1)c1cc(Cl)ccc1NS(=O)(=O)c1ccc(Cl)s1`, for which the Potency result in [1], in assay [2], in assay [3], in [4], in assay [5] and in [9] was “inactive” throughout. The Potency entry in assay [10] is “inactive”. Further, the activity change, positive = activation in assay [6] was -2.07% [at 42.5 µM]. For the same compound, the Potency in assay [7] was 19 µM (active).

As to `O=C(OCCCCCCOC(=O)c1ccccc1)c1ccccc1`, the Potency entry in [1], in assay [2], in assay [3], in [4], in assay [8] and in assay [7] was “inactive” each time. For the same compound, the Potency entry in assay [10] is “inactive”. The activity change, positive = activation in [6] was 1.59%.

Turning to `COc1ccc(C)cc1[N+](=O)[O-]`, the Potency result in assay [1], in [2], in [3], in assay [4], in [5] and in assay [8] was “inactive” each time. Moreover, the Potency result in assay [9], in assay [7] and in assay [10] was “inactive” throughout. Further, the activity change, positive = activation in [6] is 4.3%.

As for `CN1CCC(N(Cc2cccs2)c2ccccc2)CC1`, the Potency entry in assay [1], in [2], in assay [3], in assay [4], in assay [8] and in assay [9] was “inactive” throughout. In [10], the Potency result is “inactive”. The activity change, positive = activation in assay [6] is 0.685% [at 42.5 µM].

On to `C=CCOC(=O)CCC1CCCCC1`, for which the Potency result in assay [1], in assay [2], in assay [3], in assay [4], in assay [5] and in assay [8] was “inactive” throughout. Besides, the Potency entry in assay [9], in assay [7] and in assay [10] was “inactive” each time. The activity change, positive = activation in [6] was -4.2%.

For `OC[C@H]1O[C@@H](OCCc2ccc(O)cc2)[C@H](O)[C@@H](O)[C@@H]1O`, the Potency result in assay [1], in assay [2], in [3], in [4], in [8] and in [9] was “inactive” throughout. Besides, the Potency entry in assay [7] and in [10] was “inactive” each time. Moreover, the activity change, positive = activation in [6] was 4.76% [at 42.5 µM].

With `O=C1[C@H]2CCCC[C@H]2C(=O)N1CCCCN1CCN(c2nsc3ccccc23)CC1`, the Potency result in assay [1], in assay [2], in [3], in assay [4], in assay [8] and in [7] was “inactive” each time. Also, in assay [10], the Potency entry was “inactive”. In addition, the activity change, positive = activation in assay [6] is -38.9% [at 42.5 µM].

With `CC(COCCO)OCCO` (stereo not drawn), the Potency result in assay [1], in assay [2], in assay [3], in assay [4], in [8] and in [9] was “inactive” throughout. The Potency result in assay [7] and in assay [10] was “inactive” in each case. For the same compound, the activity change, positive = activation in assay [6] is 0.277%.

For `CC(C)(O)c1ccc(CNC(=O)c2cccnc2Oc2ccc(F)cc2)cc1`, the Potency result in assay [1], in assay [2], in assay [3], in assay [4], in [8] and in [7] was “inactive” in each case. The Potency result in assay [10] was “inactive”. Moreover, the activity change, positive = activation in assay [6] was -45%.

As for `CCCCCCCC/C=C\CCCCCCCC(=O)OCC`, the Potency entry in assay [1], in assay [2], in assay [3], in assay [4], in assay [8] and in [9] was “inactive” throughout. Moreover, the Potency entry in assay [7] and in assay [10] was “inactive” in each case. For the same compound, the activity change, positive = activation in assay [6] was -11.5%.

With `CCCCC(CC)COC(=O)CCCCCCCCC(=O)OCC(CC)CCCC` (stereo not drawn), the Potency entry in [1], in [2], in [3], in [4], in assay [5] and in [8] was “inactive” each time. In addition, the Potency entry in assay [9], in assay [7] and in assay [10] was “inactive” each time. Besides, the activity change, positive = activation in assay [6] was 1.57%.

With `COCCCN1CCC(NC(=O)c2cc(Cl)c(N)c3c2OCC3)CC1`, the Potency entry in [1], in assay [2], in assay [3], in assay [4], in assay [5] and in assay [8] was “inactive” each time. The Potency result in assay [9], in assay [7] and in assay [10] was “inactive” each time. Moreover, the activity change, positive = activation in [6] is 5.44% [at 42.5 µM].

With `Cc1ncc(CO)c(C=O)c1O`, the Potency result in [1], in [2], in assay [3], in assay [4], in assay [8] and in assay [9] was “inactive” throughout. In addition, the Potency entry in assay [7] and in assay [10] was “inactive” each time. Moreover, the activity change, positive = activation in [6] was 2.22% [at 42.5 µM].

On to `CCC(Cl)CCC(Cl)C(Cl)CC(Cl)C(Cl)C(Cl)CCl` (stereo not drawn), for which the Potency entry in [1], in [2], in [3], in assay [4], in [5] and in [8] was “inactive” in each case. Also, the Potency result in assay [9], in assay [7] and in assay [10] was “inactive” in each case. For the same compound, in assay [6], the activity change, positive = activation is 0.0481%.
